In PubChem BioAssay (NCI):
About 83,000 compounds went through this panel and 20% of them were active in at least one assay; those are over-represented in the sample as a whole.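 In brief: 96-well plates, 48 h treatment, single concentration, percent growth endpoint.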 Activity calls are given as the source filed them. The calls were made as follows: active = growth percent below 10; inactive = the rest.

Columns and labels:
Test in all cases: NCI-60 one-dose screen, 48 h (100 = growth as untreated, 0 = no growth, -100 = all killed)
Conditions in all cases: 10 µM unless noted
HCT-15 colon = tested on: HCT-15 colon
HT29 colon = tested on: HT29 colon
SNB-75 CNS = tested on: SNB-75 CNS
SNB-19 CNS = tested on: SNB-19 CNS
U251 CNS = tested on: U251 CNS
PC-3 prostate = tested on: PC-3 prostate
SK-MEL-5 melanoma = tested on: SK-MEL-5 melanoma
UACC-62 melanoma = tested on: UACC-62 melanoma
LOX IMVI melanoma = tested on: LOX IMVI melanoma
SK-MEL-28 melanoma = tested on: SK-MEL-28 melanoma
SK-MEL-2 melanoma = tested on: SK-MEL-2 melanoma
EKVX NSCLC = tested on: EKVX NSCLC
SN12C renal = tested on: SN12C renal
UO-31 renal = tested on: UO-31 renal
TK-10 renal = tested on: TK-10 renal
ACHN renal = tested on: ACHN renal
A498 renal = tested on: A498 renal
CCRF-CEM leukemia = tested on: CCRF-CEM leukemia
MOLT-4 leukemia = tested on: MOLT-4 leukemia

Measured: growth

O=C(Nc1ccc(F)cc1)Nc1ccc(Br)c(C(F)(F)F)c1
inactive: SNB-75 CNS 22.2% | SNB-19 CNS 19.8% | U251 CNS 11.6% | UACC-62 melanoma 21.7% | SK-MEL-28 melanoma 20.8% | SN12C renal 11.3% | TK-10 renal 10.4% | MOLT-4 leukemia 12.8%
active: HCT-15 colon 8.12% | HT29 colon 6.61% | PC-3 prostate 4.68% | SK-MEL-5 melanoma 4.53% | LOX IMVI melanoma -16.7% | SK-MEL-2 melanoma -11.1% | EKVX NSCLC 7.24% | UO-31 renal 7.01% | ACHN renal 2.25% | A498 renal 4.62% | CCRF-CEM leukemia 6.73%

Nc1nc(Cl)c2c(C(F)(F)F)cn(CC3CCNCC3)c2n1
active: LOX IMVI melanoma -12.9%
inactive: HCT-15 colon 35.6% | HT29 colon 19.7% | SNB-75 CNS 97.6% | SNB-19 CNS 61.5% | U251 CNS 45% | PC-3 prostate 93.2% | SK-MEL-5 melanoma 94.9% | UACC-62 melanoma 86.8% | SK-MEL-28 melanoma 83.6% | SK-MEL-2 melanoma 87.9% | EKVX NSCLC 88.8% | SN12C renal 85.7% | UO-31 renal 91.6% | TK-10 renal 91.5% | ACHN renal 104% | A498 renal 107% | CCRF-CEM leukemia 51.9% | MOLT-4 leukemia 45.8%

Nc1ccc(S(=O)(=O)Nc2cc(I)cc(I)c2)cc1
active: CCRF-CEM leukemia -9.38% | MOLT-4 leukemia -69.4%
inactive: HCT-15 colon 112% | HT29 colon 107% | SNB-75 CNS 97.6% | SNB-19 CNS 116% | U251 CNS 106% | PC-3 prostate 97.2% | SK-MEL-5 melanoma 105% | UACC-62 melanoma 107% | LOX IMVI melanoma 104% | SK-MEL-28 melanoma 105% | SK-MEL-2 melanoma 97.7% | EKVX NSCLC 124% | SN12C renal 115% | UO-31 renal 99.7% | TK-10 renal 107% | ACHN renal 120% | A498 renal 77.7%

CCC(C)Nc1ccc(N)cc1 (configuration not stated)
inactive: HCT-15 colon 30.5% | SNB-75 CNS 29.8% | SNB-19 CNS 30.6% | U251 CNS 10.3% | UACC-62 melanoma 30.3% | SK-MEL-28 melanoma 71.6% | SN12C renal 10.5% | TK-10 renal 45.4% | ACHN renal 46% | A498 renal 91.9% | CCRF-CEM leukemia 12.8%
active: HT29 colon 7.64% | PC-3 prostate 6.03% | SK-MEL-5 melanoma -6.02% | LOX IMVI melanoma 5.41% | SK-MEL-2 melanoma 7.8% | EKVX NSCLC 8.66% | UO-31 renal -2.85% | MOLT-4 leukemia -13.7%

CCOC(=O)C1CN(Cc2ccccc2)C(=O)C1=O (configuration not stated)
inactive: HCT-15 colon 86.2% | HT29 colon 115% | SNB-75 CNS 76.1% | SNB-19 CNS 101% | U251 CNS 111% | PC-3 prostate 91.8% | SK-MEL-5 melanoma 106% | UACC-62 melanoma 103% | LOX IMVI melanoma 104% | SK-MEL-28 melanoma 101% | SK-MEL-2 melanoma 114% | EKVX NSCLC 110% | SN12C renal 108% | UO-31 renal 64.3% | TK-10 renal 113% | ACHN renal 104% | A498 renal 91.6% | CCRF-CEM leukemia 22.9%

COC(=O)CCCNS(=O)(=O)c1cc(C(=O)Nc2ccc(NC(=O)c3cc(S(=O)(=O)NCCCC(=O)OC)c(O)c(O)c3O)cc2)c(O)c(O)c1O
active: LOX IMVI melanoma 2.88%
inactive: HCT-15 colon 92.1% | HT29 colon 79.8% | SNB-75 CNS 95.1% | SNB-19 CNS 96.1% | U251 CNS 70.3% | PC-3 prostate 83.3% | SK-MEL-5 melanoma 93.6% | UACC-62 melanoma 76.7% | SK-MEL-28 melanoma 110% | SK-MEL-2 melanoma 98.6% | EKVX NSCLC 84.3% | SN12C renal 85.3% | UO-31 renal 82.9% | TK-10 renal 94.9% | ACHN renal 109% | A498 renal 104% | CCRF-CEM leukemia 58.6% | MOLT-4 leukemia 87.6%

COc1cc(-c2nc3sc(C)cn3c2/C=C2\C(=O)Nc3ccccc32)c(Br)c(OC)c1OC
active: HT29 colon 9.62%
inactive: HCT-15 colon 52.9% | SNB-75 CNS 18.2% | SNB-19 CNS 40.4% | U251 CNS 52.1% | PC-3 prostate 26.5% | SK-MEL-5 melanoma 10.4% | UACC-62 melanoma 52.8% | LOX IMVI melanoma 41.3% | SK-MEL-28 melanoma 69.5% | SK-MEL-2 melanoma 74.3% | EKVX NSCLC 31.5% | SN12C renal 90.9% | UO-31 renal 24.8% | TK-10 renal 56.5% | ACHN renal 57% | A498 renal 22.6% | CCRF-CEM leukemia 34.7% | MOLT-4 leukemia 39.9%

CCc1c2cc(Cl)ccc2n2cc(Cc3ccccc3)[nH]c(=O)c12
inactive: HCT-15 colon 98.9% | HT29 colon 110% | SNB-75 CNS 96.9% | SNB-19 CNS 104% | U251 CNS 99.5% | PC-3 prostate 97.4% | SK-MEL-5 melanoma 104% | UACC-62 melanoma 98.2% | LOX IMVI melanoma 98.2% | SK-MEL-28 melanoma 107% | SK-MEL-2 melanoma 97.5% | EKVX NSCLC 101% | SN12C renal 101% | UO-31 renal 82.3% | TK-10 renal 120% | ACHN renal 93.3% | A498 renal 102% | CCRF-CEM leukemia 93.9%

CN1CCN(C(=O)/C=C/c2ccc([N+](=O)[O-])o2)CC1
inactive: HCT-15 colon 63.8% | HT29 colon 81.8% | SNB-75 CNS 95.2% | SNB-19 CNS 98% | U251 CNS 90% | PC-3 prostate 95.7% | SK-MEL-5 melanoma 90.1% | UACC-62 melanoma 69.9% | LOX IMVI melanoma 66.7% | SK-MEL-28 melanoma 35.8% | SK-MEL-2 melanoma 59.5% | EKVX NSCLC 132% | SN12C renal 91% | UO-31 renal 79.3% | TK-10 renal 159% | ACHN renal 63.7% | A498 renal 76% | CCRF-CEM leukemia 56.4% | MOLT-4 leukemia 59.9%

Cc1ccn2cc(Cc3cc(=O)oc4c3ccc3ccccc34)c(=O)nc2c1
inactive: HCT-15 colon 97.4% | HT29 colon 87.8% | SNB-75 CNS 81.4% | SNB-19 CNS 103% | U251 CNS 102% | PC-3 prostate 104% | SK-MEL-5 melanoma 100% | UACC-62 melanoma 96.6% | LOX IMVI melanoma 98.6% | SK-MEL-28 melanoma 100% | SK-MEL-2 melanoma 80.6% | EKVX NSCLC 92.5% | SN12C renal 96.4% | UO-31 renal 80.2% | TK-10 renal 124% | ACHN renal 95.5% | A498 renal 111% | CCRF-CEM leukemia 95.8% | MOLT-4 leukemia 87.9%

S=c1n(CNc2ccc(Cl)nn2)nc(-c2cc(Cl)cc(Cl)c2Cl)n1/N=C/c1ccc(Cl)cc1
inactive: HCT-15 colon 117% | HT29 colon 118% | SNB-75 CNS 98.5% | SNB-19 CNS 102% | U251 CNS 86.9% | PC-3 prostate 82.6% | SK-MEL-5 melanoma 90.9% | UACC-62 melanoma 90.4% | LOX IMVI melanoma 94.5% | SK-MEL-28 melanoma 105% | SK-MEL-2 melanoma 84.1% | EKVX NSCLC 91.3% | SN12C renal 103% | UO-31 renal 80.8% | TK-10 renal 113% | ACHN renal 107% | A498 renal 121% | MOLT-4 leukemia 60.5%
active: CCRF-CEM leukemia -32.8%

CC1(C)Cc2c(Br)c(Br)c(Br)c(OCC(O)CN3CCN(c4ccccn4)CC3)c2O1 (configuration not stated)
active: CCRF-CEM leukemia -14.3%
inactive: HCT-15 colon 79.7% | HT29 colon 69.7% | SNB-75 CNS 187% | SNB-19 CNS 101% | U251 CNS 82.3% | PC-3 prostate 48.5% | SK-MEL-5 melanoma 63.5% | UACC-62 melanoma 92.9% | LOX IMVI melanoma 68.6% | SK-MEL-28 melanoma 115% | SK-MEL-2 melanoma 77.1% | EKVX NSCLC 95.3% | SN12C renal 106% | UO-31 renal 47.7% | TK-10 renal 66% | ACHN renal 85.8% | A498 renal 96.2% | MOLT-4 leukemia 52.9%

COc1ccc(/C=N/C2=NNC(C)(c3ccccc3O)N2C(Cc2c[nH]c3ccccc23)C(=O)O)cc1 (configuration not stated)
inactive: HCT-15 colon 39.7% | SNB-75 CNS 32.5% | SNB-19 CNS 27.8% | U251 CNS 21% | PC-3 prostate 23.8% | UACC-62 melanoma 17.7% | LOX IMVI melanoma 19.2% | SK-MEL-28 melanoma 33.5% | SK-MEL-2 melanoma 20.2% | EKVX NSCLC 27.5% | SN12C renal 34.4% | UO-31 renal 32.1% | TK-10 renal 70.4% | ACHN renal 46.5% | A498 renal 46.5% | CCRF-CEM leukemia 19.7% | MOLT-4 leukemia 14.4%
active: HT29 colon 5.86% | SK-MEL-5 melanoma -78.3%

COc1ccc2c(c1)/C(=C/c1c(-c3cc(OC)c(OC)c(OC)c3Br)nc3sccn13)C(=O)N2
inactive: HCT-15 colon 109% | HT29 colon 103% | SNB-75 CNS 109% | SNB-19 CNS 106% | U251 CNS 93.4% | PC-3 prostate 82.6% | SK-MEL-5 melanoma 83.1% | UACC-62 melanoma 69.2% | LOX IMVI melanoma 64.7% | SK-MEL-28 melanoma 123% | SK-MEL-2 melanoma 87.3% | EKVX NSCLC 84.6% | SN12C renal 120% | UO-31 renal 83.3% | TK-10 renal 118% | ACHN renal 86.5% | A498 renal 108% | CCRF-CEM leukemia 81% | MOLT-4 leukemia 73.2%

O=C1OC(=O)C2C3CC(c4ccccc43)C12 (configuration not stated)
inactive: HCT-15 colon 94.5% | HT29 colon 112% | SNB-75 CNS 89.4% | SNB-19 CNS 107% | U251 CNS 97.4% | PC-3 prostate 92.1% | SK-MEL-5 melanoma 112% | UACC-62 melanoma 105% | LOX IMVI melanoma 103% | SK-MEL-28 melanoma 116% | SK-MEL-2 melanoma 125% | EKVX NSCLC 99.3% | SN12C renal 113% | UO-31 renal 76.2% | TK-10 renal 123% | ACHN renal 90.1% | A498 renal 110% | CCRF-CEM leukemia 98.8% | MOLT-4 leukemia 104%

CCOC(=O)c1cnc2c(OC)ccc(OC)c2c1Cl
active: CCRF-CEM leukemia 5.54%
inactive: HCT-15 colon 107% | HT29 colon 117% | SNB-75 CNS 82.7% | SNB-19 CNS 114% | U251 CNS 109% | PC-3 prostate 93.6% | SK-MEL-5 melanoma 107% | UACC-62 melanoma 109% | LOX IMVI melanoma 91.1% | SK-MEL-28 melanoma 120% | SK-MEL-2 melanoma 127% | EKVX NSCLC 115% | SN12C renal 110% | UO-31 renal 88.3% | TK-10 renal 106% | ACHN renal 100% | A498 renal 91.8% | MOLT-4 leukemia 113%
